From PubChem BioAssay (NCI)
About 83,000 compounds went through this panel and 20% of them were active in at least one assay; those are over-represented in the sample as a whole.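 Single-concentration screen, 48 h exposure, 96-well plates. Endpoint: percent growth. Below 10 = active.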 The source made the active and inactive calls.

Experiments:
Assay in all cases: NCI-60 one-dose screen, 48 h (100 = growth as untreated, 0 = no growth, -100 = all killed)
HT29 colon = settings: 10 µM unless noted
SNB-75 CNS = settings: 10 µM unless noted
SNB-19 CNS = settings: 10 µM unless noted
PC-3 prostate = settings: 10 µM unless noted
UACC-62 melanoma = settings: 10 µM unless noted
LOX IMVI melanoma = settings: 10 µM unless noted
SK-MEL-28 melanoma = settings: 10 µM
SK-MEL-2 melanoma = settings: 10 µM unless noted
SN12C renal = settings: 10 µM unless noted
UO-31 renal = settings: 10 µM unless noted
TK-10 renal = settings: 10 µM unless noted
ACHN renal = settings: 10 µM unless noted
CAKI-1 renal = settings: 10 µM unless noted
A498 renal = settings: 10 µM unless noted
CCRF-CEM leukemia = settings: 10 µM unless noted
MOLT-4 leukemia = settings: 10 µM unless noted
SR leukemia = settings: 10 µM unless noted
SK-MEL-5 melanoma = settings: 10 µM unless noted
EKVX NSCLC = settings: 10 µM unless noted

Measured: growth

COC(=O)[C@@H]1CCCN1C(=O)[C@H]1CCCN1C(=O)[C@@H](Cc1c[nH]c2ccccc12)NC(=S)Nc1cc(C(F)(F)F)cc(C(F)(F)F)c1
active: SR leukemia 5.25%
inactive: HT29 colon 33% | SNB-75 CNS 46.6% | SNB-19 CNS 37.6% | PC-3 prostate 32.4% | UACC-62 melanoma 48.5% | LOX IMVI melanoma 38.8% | SK-MEL-28 melanoma 55.7% | SK-MEL-2 melanoma 55.3% | SN12C renal 44.4% | UO-31 renal 28.3% | TK-10 renal 78.7% | ACHN renal 37.2% | CAKI-1 renal 22% | A498 renal 57.7% | CCRF-CEM leukemia 36.3% | MOLT-4 leukemia 16.3%

Cc1ccc(C(=O)c2oc3ccc4c(C)cc(=O)oc4c3c2C)cc1
inactive: HT29 colon 14.3% | SNB-75 CNS 67.8% | SNB-19 CNS 41.4% | UACC-62 melanoma 29.4% | LOX IMVI melanoma 33.2% | SK-MEL-28 melanoma 51.4% | SK-MEL-2 melanoma 32.1% | SN12C renal 30.5% | TK-10 renal 27.2% | ACHN renal 32.9% | CAKI-1 renal 15.2% | A498 renal 32.3% | CCRF-CEM leukemia 17.1% | SR leukemia 12.7%
active: PC-3 prostate 7.34% | SK-MEL-5 melanoma -56.6% | UO-31 renal 9.48% | MOLT-4 leukemia 7.13%

O=C(Nc1ccc(Cl)cc1F)c1cc(Br)ccc1O
active: SNB-75 CNS -13.6% | PC-3 prostate -0.306% | SK-MEL-5 melanoma -87.2% | UACC-62 melanoma -21.8% | SK-MEL-2 melanoma -16.3% | EKVX NSCLC 9.24% | SN12C renal 1.01% | UO-31 renal 5.96% | TK-10 renal 5.64% | ACHN renal 2.84% | CAKI-1 renal -10.7% | A498 renal -62.9% | MOLT-4 leukemia 0.561%
inactive: HT29 colon 42.4% | SNB-19 CNS 20.4% | LOX IMVI melanoma 16.1% | SK-MEL-28 melanoma 13.2% | CCRF-CEM leukemia 15.1%

COCCN(C(=O)Cc1cccs1)C(C(=O)NCc1ccc(OC)cc1)c1ccc(C(C)C)cc1 (centres undefined)
inactive: HT29 colon 97.2% | SNB-75 CNS 79.7% | SNB-19 CNS 106% | PC-3 prostate 47.5% | SK-MEL-5 melanoma 98.2% | UACC-62 melanoma 84.8% | SK-MEL-28 melanoma 113% | SK-MEL-2 melanoma 102% | SN12C renal 89.9% | UO-31 renal 82.5% | TK-10 renal 115% | ACHN renal 87.1% | CAKI-1 renal 84.6% | A498 renal 77.1% | CCRF-CEM leukemia 93.9% | MOLT-4 leukemia 80.3% | SR leukemia 74.3%

O=c1oc2ccc(Br)cc2c(=O)n1-c1ccc(Cl)cc1F
active: SNB-75 CNS -26.9% | PC-3 prostate -7.82% | UACC-62 melanoma -28.5% | LOX IMVI melanoma 8.91% | SK-MEL-28 melanoma -0.768% | SK-MEL-2 melanoma -19.6% | EKVX NSCLC 9.06% | SN12C renal 1.42% | UO-31 renal 7.61% | TK-10 renal 7.09% | ACHN renal 2.66% | CAKI-1 renal -18.1% | A498 renal -69.8% | CCRF-CEM leukemia 6.89% | MOLT-4 leukemia -8.39%
inactive: HT29 colon 20.2% | SNB-19 CNS 17.7%

OC(CNC1CCCCC1)Cn1c2ccc(I)cc2c2cc(I)ccc21 (centres undefined)
inactive: HT29 colon 95.7% | SNB-75 CNS 50.4% | SNB-19 CNS 86% | PC-3 prostate 62.5% | SK-MEL-5 melanoma 67.7% | UACC-62 melanoma 64.8% | SK-MEL-28 melanoma 81.3% | SK-MEL-2 melanoma 97% | SN12C renal 70.1% | UO-31 renal 47.7% | TK-10 renal 94.6% | ACHN renal 75.4% | CAKI-1 renal 63.9% | A498 renal 87.8% | CCRF-CEM leukemia 78.1% | MOLT-4 leukemia 68.2% | SR leukemia 68.1%

O=c1cc(-c2ccccc2)oc2cc(OCc3cn(Cc4ccc(F)cc4)nn3)cc(OCc3cn(Cc4ccc(F)cc4)nn3)c12
active: SNB-75 CNS 6.29% | UO-31 renal 3.64% | ACHN renal 7.3%
inactive: HT29 colon 35.1% | SNB-19 CNS 12.1% | PC-3 prostate 36% | SK-MEL-5 melanoma 17.1% | UACC-62 melanoma 30% | LOX IMVI melanoma 34.8% | SK-MEL-28 melanoma 29.9% | SK-MEL-2 melanoma 48.8% | EKVX NSCLC 57.2% | SN12C renal 38.7% | TK-10 renal 37.1% | CAKI-1 renal 54.6% | A498 renal 30.8% | CCRF-CEM leukemia 77.5% | MOLT-4 leukemia 83.2% | SR leukemia 32.7%

O=C(Nc1ccc(I)cc1F)c1cc(Cl)ccc1O
inactive: HT29 colon 33.5% | SNB-19 CNS 18.6% | TK-10 renal 10.5%
active: SNB-75 CNS -24.3% | PC-3 prostate 3.02% | UACC-62 melanoma -18.8% | LOX IMVI melanoma 0.0612% | SK-MEL-28 melanoma -4.2% | SK-MEL-2 melanoma -30.8% | EKVX NSCLC 7.55% | SN12C renal 2.43% | UO-31 renal 9.04% | ACHN renal 6.15% | CAKI-1 renal -12% | A498 renal -64.4% | CCRF-CEM leukemia 7.89% | MOLT-4 leukemia -30.5%

Cc1ccc(S(=O)c2ccc([N+](=O)[O-])c3nonc23)cc1 (centres undefined)
inactive: HT29 colon 93.8% | SNB-75 CNS 112% | SNB-19 CNS 117% | PC-3 prostate 92.6% | SK-MEL-5 melanoma 100% | UACC-62 melanoma 108% | LOX IMVI melanoma 73.6% | SK-MEL-28 melanoma 105% | SK-MEL-2 melanoma 112% | SN12C renal 126% | UO-31 renal 97.9% | TK-10 renal 72.3% | ACHN renal 72.4% | CAKI-1 renal 90.5% | A498 renal 84.3%
active: CCRF-CEM leukemia 1.61% | MOLT-4 leukemia -3.44% | SR leukemia -8.16%

CN=c1ccc2nc3ccc(N)cc3sc-2c1
active: PC-3 prostate 5.54% | LOX IMVI melanoma 2.59% | SK-MEL-2 melanoma -0.853% | MOLT-4 leukemia 1.3%
inactive: HT29 colon 84.6% | SNB-75 CNS 33.6% | SNB-19 CNS 30.9% | UACC-62 melanoma 15.8% | SK-MEL-28 melanoma 51.7% | SN12C renal 17% | UO-31 renal 60.7% | TK-10 renal 49.4% | ACHN renal 42.2% | CAKI-1 renal 28.2% | A498 renal 79.9% | CCRF-CEM leukemia 21.5% | SR leukemia 38%

CC(=O)c1ccc2oc(=O)n(Cc3ccc(C#N)cc3)c(=O)c2c1
inactive: HT29 colon 112% | SNB-75 CNS 87.3% | SNB-19 CNS 104% | PC-3 prostate 97.5% | SK-MEL-5 melanoma 105% | UACC-62 melanoma 97.9% | LOX IMVI melanoma 97.8% | SK-MEL-28 melanoma 104% | SK-MEL-2 melanoma 101% | EKVX NSCLC 101% | SN12C renal 99.3% | UO-31 renal 85.6% | TK-10 renal 103% | ACHN renal 104% | CAKI-1 renal 94.6% | A498 renal 91.1% | CCRF-CEM leukemia 106% | MOLT-4 leukemia 107% | SR leukemia 109%

CCN(CC)CCNC(=O)C(Cl)=C1C(Cl)=C(Cl)C(Cl)=C1Cl
active: CAKI-1 renal 6.11%
inactive: HT29 colon 41.3% | SNB-75 CNS 48.4% | SNB-19 CNS 85.5% | PC-3 prostate 56.2% | SK-MEL-5 melanoma 47% | UACC-62 melanoma 55.1% | LOX IMVI melanoma 22.6% | SK-MEL-28 melanoma 72.7% | SK-MEL-2 melanoma 47.6% | EKVX NSCLC 87.8% | SN12C renal 47.8% | UO-31 renal 43.6% | TK-10 renal 59.4% | ACHN renal 48.6% | A498 renal 71.8% | MOLT-4 leukemia 15% | SR leukemia 34.8%

CCN(CC)CCCNc1ccnc2cc3ccccc3cc12
inactive: HT29 colon 74.6% | SNB-75 CNS 36.6% | SNB-19 CNS 71.3% | PC-3 prostate 60.7% | SK-MEL-5 melanoma 50.6% | UACC-62 melanoma 69.8% | LOX IMVI melanoma 53.9% | SK-MEL-28 melanoma 65.3% | SK-MEL-2 melanoma 57% | SN12C renal 87.6% | UO-31 renal 106% | TK-10 renal 83.8% | ACHN renal 70.7% | CAKI-1 renal 75.3% | A498 renal 94% | CCRF-CEM leukemia 91.1% | MOLT-4 leukemia 87.3% | SR leukemia 77.5%

Cc1c(-c2noc(-c3ccc([N+](=O)[O-])cc3)n2)no[n+]1[O-]
inactive: HT29 colon 105% | SNB-75 CNS 89.8% | SNB-19 CNS 99.8% | PC-3 prostate 92.5% | SK-MEL-5 melanoma 92.1% | UACC-62 melanoma 87.6% | LOX IMVI melanoma 97.7% | SK-MEL-28 melanoma 108% | SK-MEL-2 melanoma 101% | EKVX NSCLC 65.2% | SN12C renal 98.3% | UO-31 renal 78.4% | TK-10 renal 153% | ACHN renal 89.2% | CAKI-1 renal 83.8% | A498 renal 117% | CCRF-CEM leukemia 101% | MOLT-4 leukemia 101% | SR leukemia 103%

COc1ccc(-c2nnc(COc3ccc(C(=O)/C=C/c4ccco4)cc3)o2)cc1
active: LOX IMVI melanoma -30.5% | SR leukemia 0.0515%
inactive: HT29 colon 20.3% | SNB-75 CNS 60.1% | SNB-19 CNS 78.1% | PC-3 prostate 86.2% | UACC-62 melanoma 85.9% | SK-MEL-28 melanoma 90.9% | SK-MEL-2 melanoma 132% | SN12C renal 68.1% | UO-31 renal 53.5% | TK-10 renal 95.3% | ACHN renal 85.9% | CAKI-1 renal 67.2% | A498 renal 115% | CCRF-CEM leukemia 10.7% | MOLT-4 leukemia 41.9%

O=C(c1nc2ccccc2[nH]1)C1C(c2ccc(F)cc2)C2CC3CCCCC3N2[C@@]12C(=O)Nc1ccc(Cl)cc12 (some centres undefined)
inactive: HT29 colon 24.9% | SNB-75 CNS 36.7% | SNB-19 CNS 54.1% | PC-3 prostate 35.4% | SK-MEL-5 melanoma 47.3% | UACC-62 melanoma 55.1% | LOX IMVI melanoma 46% | SK-MEL-28 melanoma 61% | SK-MEL-2 melanoma 65.8% | EKVX NSCLC 39.5% | SN12C renal 52% | UO-31 renal 30.9% | TK-10 renal 72.9% | ACHN renal 43.1% | CAKI-1 renal 54.8% | A498 renal 39.8% | CCRF-CEM leukemia 33.3% | MOLT-4 leukemia 11.4% | SR leukemia 21%

CCOC(=O)c1sc(-c2ccc(OS(=O)(=O)c3ccc(Br)s3)c(C=O)c2)nc1C
inactive: SNB-19 CNS 14.4% | PC-3 prostate 20.1% | UACC-62 melanoma 12.3% | SK-MEL-28 melanoma 55% | SK-MEL-2 melanoma 11.3% | EKVX NSCLC 85.6% | A498 renal 65.3% | SR leukemia 13.9%
active: HT29 colon -17.9% | SNB-75 CNS -5.48% | SK-MEL-5 melanoma -92.6% | LOX IMVI melanoma -54.5% | SN12C renal 4.77% | UO-31 renal -0.882% | TK-10 renal -1.6% | ACHN renal 7.37% | CAKI-1 renal 3.48% | CCRF-CEM leukemia 8.75% | MOLT-4 leukemia 9.25%
